Shown are actives, neighbours in structure and some others; about 7.4% of the full set was active somewhere.
Rab9 promoter act – activators of Rab9 promoter; Huh7 Rab9 promoter-luciferase reporter, luminescence, 24 h; Potency, µM (top dose mostly 9.22 µM), inactives show at the highest dose activation, negative = inhibition, most hits filed as activators; actives 2.8% (n = 320,000); AID 485297; further: % of control where 0% means no effect; nearly all actives have a fitted effect of over 60% in size
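Huh7 reporter line, Rab9 promoter upstream of luciferase. Compound exposure 24 h at 37 °C in reduced-serum medium with 10% FBS. Read-out: luminescence.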
SMN2 splice up – enhancers of SMN2 splice variant expression; HEK293 SMN2-luciferase splicing reporter, luminescence, 30-36 h; actives 2.8% (n = 210,000); Potency, µM (doses to about 46.1 µM), for the others: at the top dose activity change, positive = activation, most hits filed as activators; AID 1458; further: % of control where 0% means no effect; nearly all actives have a fitted effect of over 55% in size
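qHTS luciferase splicing reporter: luminescence rises when SMN2 exon 7 is included in transfected HEK293 cells. Compound exposure lasted 30-36 h at 37C, with 4.5 mM final sodium butyrate as control, followed by a ONE-Glo read.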
ELG1 genotox – inducers of genotoxicity in HEK293T ELG1-luciferase cells. HEK293T ELG1-luciferase reporter, luminescence, 16 h. Potency, µM (highest dose often 46 µM), for inactives: at the highest dose activity change, positive = activation, actives largely listed as activators. actives 1.3% (n = 330,000); further: % of control where 0% means no effect; nearly all actives have a fitted effect of over 60% in size
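Genotoxic stress is detected as increased luminescence from luciferase-tagged ELG1 in HEK293T cells, measured with ONE-Glo after a 16 hr treatment at 37 °C.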
NPC1 prom act – NPC1 promoter activation | Huh7 NPC1 promoter luciferase reporter, 24 h | Potency, µM (highest dose often 9.22 µM), inactives show at the top dose activation, actives largely listed as activators | AID 485313 | actives 2.4% (n = 320,000); further: % of control where 0% means no effect; nearly all actives have a fitted effect of over 60% in size
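Readout is luciferase luminescence, reflecting NPC1 promoter activation in stably transfected Huh7 cells after 24 h compound exposure at 37 °C in reduced-serum medium with 10% FBS.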
p53 reactivation – re-activators of mutant p53; AID 504706; actives 0.063% (n = 320,000); Potency, µM (top dose mostly 92.2 µM), for inactives: at the top dose activity change, positive = activation, usual class: activators; H1299 p53-A138V BP100-luciferase reporter, luminescence, 24 h; further: % of control where 0% means no effect; nearly all actives have a fitted effect of over 45% in size
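H1299 (p53-null), stable ts p53-A138V + BP100-Luc; 1000 cells/well, Opti-MEM/10% FBS; cpd 4 pt, 1:5; 24 h, 37 deg C, 5% CO2; detection reagent 10 min RT; luminescence.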
FLuc counter – inhibits or activates purified firefly luciferase, miR-21 counter-screen; P08659; purified FLuc, Km substrates, luminescence inhibition; Potency, µM (highest dose often 57.5 µM), without a hit: top-dose activity change, negative = inhibition, actives largely listed as inhibitors; actives 6.9% (n = 360,000); AID 588342;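 further: plate controls were vehicle for no effect and reference inhibitor for full effect; nearly all actives have a fitted effect of over 55% in size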
Target sequence (P08659 whole entry, looked up): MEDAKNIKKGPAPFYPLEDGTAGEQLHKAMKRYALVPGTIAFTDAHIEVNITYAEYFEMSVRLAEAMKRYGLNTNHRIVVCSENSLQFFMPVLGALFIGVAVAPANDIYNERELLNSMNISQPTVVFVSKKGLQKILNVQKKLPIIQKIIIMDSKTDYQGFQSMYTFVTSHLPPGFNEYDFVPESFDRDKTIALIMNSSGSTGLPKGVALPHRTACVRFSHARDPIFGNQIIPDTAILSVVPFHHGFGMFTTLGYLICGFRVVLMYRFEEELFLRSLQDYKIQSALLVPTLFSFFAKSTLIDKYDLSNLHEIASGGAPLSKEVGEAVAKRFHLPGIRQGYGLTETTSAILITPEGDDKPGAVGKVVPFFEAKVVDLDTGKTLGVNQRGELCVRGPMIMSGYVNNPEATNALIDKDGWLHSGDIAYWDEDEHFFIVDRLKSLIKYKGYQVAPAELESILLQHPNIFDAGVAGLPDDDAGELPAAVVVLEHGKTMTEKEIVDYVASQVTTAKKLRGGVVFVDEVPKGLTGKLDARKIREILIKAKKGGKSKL
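Biochemical qHTS of compounds, final roughly 60 µM downward over six points, against 10 nM purified firefly luciferase using Km concentrations of substrates (10 uM D-luciferin, 10 uM ATP) in Tris acetate pH 7.5 buffer; luminescence output.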
Numbers without * were called inactive; u = inconclusive; x = no result given; [ ] = dose if it differs, or a comment. The call rests on the fitted dose curve; in most records, active means well fitted curve in the direction sought with a large enough effect; inconclusive means small, poorly fitted or top-dose-only effect, or another doubt; inactive means no such curve, though single readings can be large; an effect the other way counts as inactive or inconclusive. Potency means the concentration at half of the fitted maximal effect.

SMILES	Rab9 promoter act	SMN2 splice up	ELG1 genotox	NPC1 prom act	p53 reactivation	FLuc counter
CCN(CC)c1ccc(C(=O)OCC(=O)Nc2ccc3[nH]c(=O)[nH]c3c2)cc1	-4%	2%	3%	-1%	10%	19µM*
Cc1ccc(-n2c(C)cc(/C=c3/sc4nc5ccccc5n4c3=O)c2C)cc1	-28%	-79%	-1%	-22%	2%	1.2µM*
N#C/C(=C(/O)CSc1ccccn1)c1nc2ccccc2s1	-6%	77%	6%	0%	4%	21µM*
CCCOc1ccc(OC(=O)c2c(-c3ccccc3Cl)noc2C)cc1	x	x	x	x	x	-6%
O=C(Cn1cc(S(=O)(=O)N2CCCC2)c(S(=O)(=O)N2CCCC2)c1)Nc1ccccc1	x	x	x	x	x	-5%
CC(C)(C)C1CCc2c(sc(NC(=O)c3ccco3)c2C(N)=O)C1 (stereo not given)	2.8µM*	-60%	u	u	20%	0.43µM*
O=C(NC1CCCC1)c1ccc2nc[nH]c2c1	0%	-1%	5%	-1%	-9%	-1%
CCOC(=O)c1sc(-c2ccc(OC)cc2)cc1N	1.3µM*	x	u	2.2µM*	u	u
O=C(O)Cn1cc(/C=c2/sc3nc4ccccc4n3c2=O)c2ccccc21	-3%	17%	0%	-1%	u	11µM*
Cc1nnc(SCC(=O)c2cc(C)n(C3CC3)c2C)s1	2µM*	25µM*	u	2.2µM*	u	12µM*
CCN(CC)c1ccc(NC(=O)C2CCN(S(=O)(=O)c3cnc[nH]3)CC2)c(C)c1	x	-1%	x	x	x	-8%
Cc1cc(N2CCOCC2)nc2ccc(NC(=O)CCC(=O)N3CCN(c4ccccc4)CC3)cc12	30%	x	9%	u	7%	12µM*
COc1ccc(CCc2nnc(CCC(=O)NCc3cc(C(C)C)no3)o2)cc1	u	u	u	27%	u	17µM*
O=C(NCCc1ccccc1)C(=O)Nc1ccc2c(c1)OCCO2	26%	20%	u	30%	4%	-6%
Cc1ccc(NC(=O)Cc2nnc(SCC(=O)NC3=NCCS3)n2C)cc1	0%	x	-1%	0%	4%	u
CCCCC[C@H](O)/C=C/[C@H]1OC(=O)C[C@H](O)[C@@H]1C/C=C\CCCC(=O)O	x	-4%	x	x	x	x
Cc1ccc(-n2c(SCC(=O)NC3CCS(=O)(=O)C3)nc3ccccc3c2=O)cc1C (stereo not given)	-5%	x	3%	2%	-2%	-16%
Cc1cc(N2CCN(C)CC2)n2nc(-c3ccc(Cl)cc3)nc2n1	-6%	-11%[9.22 µM]	5%	0%	-2%	-18%
CN(C)c1ccc(N=Nc2ccc(C(=O)O)cc2)cc1	0.0002µM*	x	-6%	0.013µM*	-4%	0.24µM*
O=C(CNC(=O)c1cccs1)c1ccc(F)cc1	0.56µM*	6.3µM*	u	0.5µM*	u	4.8µM*
COc1cc(NC(=O)c2cc3ccccc3o2)c(OC)cc1Cl	29%	-13%	9%	15%	-2%	0%
CCOc1cc2sc(N3CCC(C(=O)Nc4ccc(C)cc4)CC3)nc2cc1Br	x	16µM*	x	x	x	-9%
CC(C)CNC(=O)[C@@H]1CSC2c3ccccc3C(=O)N21 (stereo not given in full)	0%	x	-2%	-3%	1%	3%
Cc1cccc(OCC(=O)Nc2nnc(-c3ccco3)s2)c1	1%	-4%	4%	0%	2%	u
Cc1c(C(=O)Nc2nc(-c3ccc(F)cc3)ns2)oc2ccc(Br)cc12	x	-8%	x	x	x	-2%
COc1ccc(C(=O)Nc2ccccc2C(=O)O)cc1NC(=O)C(c1ccccc1)c1ccccc1	22%	x	4%	20%	6%	13µM*
Cc1oc(C(=O)Nc2ccc(C(=O)O)cc2)cc1COc1ccccc1	13%	-1%	8%	1%	5%	11µM*
COc1ccc(NC(=O)Nc2ccccc2C(N)=O)cc1OC	x	-8%	x	x	x	19µM*
COc1ccc(Nc2nc(-c3cccc(Cl)c3)c3c(n2)-c2ccccc2OC3)cc1	x	x	x	x	x	4%

Screens: PubChem BioAssay, National Center for Advancing Translational Sciences (NCATS)
